# Data as given in PubChem BioAssay (NCATS).
# Results filed as inconclusive are left out. Values without a mark were called inactive. Activity calls are given as the source filed them. Calls come from the whole dose curve; as a rule, active = well fitted curve in the direction sought with a large enough effect; inconclusive = small, poorly fitted or top-dose-only effect, or another doubt; inactive = no such curve, though single readings can be large; an effect the other way counts as inactive or inconclusive.
# Molecular target: Aldehyde dehydrogenase, mitochondrial (Homo sapiens) (UniProt P05091)
# Experiment: qHTS for Inhibitors of the Aldehyde Dehydrogenase Family (ALDH2) Primary screen (AID 2061308);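 note: plate controls were vehicle for no effect and reference inhibitor for full effect; nearly all actives have a fitted effect of over 55% in size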
# Settings: ALDH2 enzyme inhibition qHTS, 1536-well; series mostly up to 56 µM; activity change, negative = inhibition: at the top concentration
Compound,"activity change, negative = inhibition",Potency
O=S(=O)(Nc1nccs1)c1ccc(NCc2ccc(Cl)cc2O)cc1,7.03%,–
Cc1nc(Nc2nc3ccccc3o2)nc2c1CCCC2,-6.23%,–
CC(=O)Nc1ccc(S(=O)(=O)N2CCN(S(=O)(=O)c3c(F)cccc3F)CC2)cc1,-6.01%,–
NC(=O)C1CCN(c2nnc(-c3ccc4c(c3)OCCCO4)s2)CC1,-4.65%,–
Cc1sc(NC(=O)Cc2ccc3c(c2)OCO3)nc1-c1ccc2c(c1)CCN2C(=O)c1ccccc1F,-9.96%,–
CC(C)N1CCc2c(sc(NC(=O)C(F)F)c2-c2nc3ccccc3s2)C1,-20.8%,–
CC(C)(C)N[S+](=O)([O-])c1cccc(-c2nnc(SCC(=O)Nc3ccc(C(=O)O)cc3)n2-c2ccccc2)c1,-16.4%,–
O=C(CNC(=O)c1ccccc1)OC(CCc1ccccc1)C(=O)Nc1cc(C(F)(F)F)ccc1Cl (stereo not given),-0.55%,–
O=C(O)c1ccc2c(c1)C(=O)N([C@H](Cc1cccc3ccccc13)C(=O)O)C2=O,-4.64%,–
O=C(O)c1cccc(S(=O)(=O)N2CCN(S(=O)(=O)c3ccc4c(c3)OCCO4)CC2)c1,4.24%,–
COc1nccc(-c2nc(Nc3ccc(F)c(F)c3)c3ccccc3n2)c1OC,-18.6%,–
Cc1cccc(CNc2ncnc3ccc(-c4ccc5c(ccn5C)c4)cc23)c1,18.1%,–
COc1ccc(NC(=O)C(OC(=O)CNC(=O)c2ccccc2)c2ccccc2)cc1F (stereo not given),0.0767%,–
CC(=O)Nc1ccc(-c2nc3ccccc3s2)cc1,-0.859%,–
Cc1ccc(-c2ccc(=O)n(CCNC(C)c3ccco3)n2)cc1 (stereo not given),-11.6%,–
CC(C)(C)NS(=O)(=O)c1cccc(-c2nnc(SCC(=O)Nc3ccc(C(=O)O)cc3)n2-c2ccc(F)cc2)c1,-10.7%,–
Cc1csc(CNc2ncnc3ccc(-c4ccc(C(=O)O)o4)cc23)n1,-12.6%,–
COc1ccc(CN(Cc2ccccc2)C(=O)c2ccccc2O)cc1COc1ccc(NC(C)=O)cc1,-0.666%,–
Cc1ccc(OCCn2c(CCNCC3CCCCC3)nc3ccccc32)cc1,1.99%,–
CCOc1ccc(CCNC(=O)Cc2ccccc2)cc1OCC,-11.3%,–

Compound,"activity change, negative = inhibition",Potency
CC(C)c1ccccc1-c1ncc(F)c(NC2(c3ccc(-c4cccnc4)cc3)CC2)n1,–,inactive
C=C1C(=O)OC2C3=C(C)C(=O)CC3C(C)CC(O)C12 (stereo not given),1.97%,–
O=C(Nc1ncc(Cc2ccc(C(F)(F)F)cc2)s1)c1ccc(-c2ccccc2)o1,18%,–
O=C(NC(NC(=S)Nc1ccc(F)c([N+](=O)[O-])c1)C(Cl)(Cl)Cl)C(c1ccccc1)c1ccccc1 (stereo not given),-10.4% [at 16.9 µM],–
Nc1ccc2c(=O)n3nc(Nc4ccc5c(c4)CCC5)sc3nc2c1,–,inactive
Cc1noc(C)c1-c1ccc2ncnc(NCc3ccc(C(F)(F)F)cc3)c2c1,1.79%,–
COc1cc(-c2no[n+]([O-])c2C#N)cc(OC)c1OC,-3.22%,–
CC(C)(NC(=O)Nc1ccccc1Cl)C(=O)N1CCC(C(=O)O)CC1,18.2%,–
COc1cc(C2Nc3ccccc3C(=O)N2Cc2ccccc2)ccc1OCc1ccc(NC(C)=O)cc1 (stereo not given),-15.5%,–
O=S(=O)(c1cccc(Br)c1)N1CCN(S(=O)(=O)c2ccc3c(c2)OCCO3)CC1,8.47%,–
Cc1cc(NS(=O)(=O)c2ccc(NC(=O)Cc3ccc(Cl)c(C(F)(F)F)c3)cc2)no1,-4.89%,–
Cc1cc(NS(=O)(=O)c2ccc(NC(=O)Cc3ccc(F)c(Cl)c3)cc2)no1,-5.37%,–
CC(C)C[C@H](C(=O)O)c1cc(-c2ccc(C(F)(F)F)cc2)cc(-c2ccc(C(F)(F)F)cc2)c1,-6.08%,–
Cc1ccc(OCCn2c(CCNC(=O)c3cc([N+](=O)[O-])ccc3[N+](=O)[O-])nc3ccccc32)cc1,-10.4%,–
COc1cccc(C2c3c(ncn(-c4cccc(Br)c4)c3=N)Oc3ccc4ccccc4c32)c1 (stereo not given),0.313%,–
Cc1cnc(NC(=O)c2cc(S(=O)(=O)N(C)C)ccc2N2CCCC2)s1,13.1%,–
O=C1CCc2cc(S(=O)(=O)Nc3ccc(Cl)c(Cl)c3)c(F)cc2N1,–,inactive
O=C1CCCC2=C1C1(CCCOC1)N=C(Nc1nc3ccccc3o1)N2 (stereo not given),-8.4%,–
Oc1cccc2cc(-c3ccccc3)cnc12,-5.33%,–
O=S(=O)(Nc1cccc2cccnc12)c1ccc(Br)s1,-12.3%,–

# Molecular target: Retinaldehyde dehydrogenase 3 (Homo sapiens) (UniProt P47895)
# Experiment: qHTS for Inhibitors of the Aldehyde Dehydrogenase Family (ALDH1A3) Primary screen (AID 2061315);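 note: plate controls were DMSO vehicle for no effect and reference inhibitor for full effect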
# Settings: ALDH inhibition qHTS; series mostly up to 56 µM; activity change, negative = inhibition: at the top concentration
Compound,"activity change, negative = inhibition",Potency
O=S(=O)(Nc1nccs1)c1ccc(NCc2ccc(Cl)cc2O)cc1,10.2%,–
Cc1nc(Nc2nc3ccccc3o2)nc2c1CCCC2,5.99%,–
CC(=O)Nc1ccc(S(=O)(=O)N2CCN(S(=O)(=O)c3c(F)cccc3F)CC2)cc1,-13.4%,–
NC(=O)C1CCN(c2nnc(-c3ccc4c(c3)OCCCO4)s2)CC1,-26.3%,–
Cc1sc(NC(=O)Cc2ccc3c(c2)OCO3)nc1-c1ccc2c(c1)CCN2C(=O)c1ccccc1F,-3.12%,–
CC(C)N1CCc2c(sc(NC(=O)C(F)F)c2-c2nc3ccccc3s2)C1,-22.7%,–
CC(C)(C)N[S+](=O)([O-])c1cccc(-c2nnc(SCC(=O)Nc3ccc(C(=O)O)cc3)n2-c2ccccc2)c1,9.25%,–
O=C(CNC(=O)c1ccccc1)OC(CCc1ccccc1)C(=O)Nc1cc(C(F)(F)F)ccc1Cl (stereo not given),8.41%,–
O=C(O)c1ccc2c(c1)C(=O)N([C@H](Cc1cccc3ccccc13)C(=O)O)C2=O,-0.427%,–
O=C(O)c1cccc(S(=O)(=O)N2CCN(S(=O)(=O)c3ccc4c(c3)OCCO4)CC2)c1,1.3%,–
COc1nccc(-c2nc(Nc3ccc(F)c(F)c3)c3ccccc3n2)c1OC,-0.246%,–
Cc1cccc(CNc2ncnc3ccc(-c4ccc5c(ccn5C)c4)cc23)c1,6.51%,–
COc1ccc(NC(=O)C(OC(=O)CNC(=O)c2ccccc2)c2ccccc2)cc1F (stereo not given),1.26%,–
CC(=O)Nc1ccc(-c2nc3ccccc3s2)cc1,-20.5%,–
Cc1ccc(-c2ccc(=O)n(CCNC(C)c3ccco3)n2)cc1 (stereo not given),-9.69%,–
CC(C)(C)NS(=O)(=O)c1cccc(-c2nnc(SCC(=O)Nc3ccc(C(=O)O)cc3)n2-c2ccc(F)cc2)c1,2.09%,–
Cc1csc(CNc2ncnc3ccc(-c4ccc(C(=O)O)o4)cc23)n1,2.07%,–
COc1ccc(CN(Cc2ccccc2)C(=O)c2ccccc2O)cc1COc1ccc(NC(C)=O)cc1,-5.95%,–
Cc1ccc(OCCn2c(CCNCC3CCCCC3)nc3ccccc32)cc1,16.3%,–
CCOc1ccc(CCNC(=O)Cc2ccccc2)cc1OCC,10%,–

Compound,"activity change, negative = inhibition",Potency
CC(C)c1ccccc1-c1ncc(F)c(NC2(c3ccc(-c4cccnc4)cc3)CC2)n1,–,inactive
C=C1C(=O)OC2C3=C(C)C(=O)CC3C(C)CC(O)C12 (stereo not given),-16.7%,–
O=C(Nc1ncc(Cc2ccc(C(F)(F)F)cc2)s1)c1ccc(-c2ccccc2)o1,13.6%,–
O=C(NC(NC(=S)Nc1ccc(F)c([N+](=O)[O-])c1)C(Cl)(Cl)Cl)C(c1ccccc1)c1ccccc1 (stereo not given),12.5% [at 16.9 µM],–
Nc1ccc2c(=O)n3nc(Nc4ccc5c(c4)CCC5)sc3nc2c1,–,inactive
Cc1noc(C)c1-c1ccc2ncnc(NCc3ccc(C(F)(F)F)cc3)c2c1,2.72%,–
COc1cc(-c2no[n+]([O-])c2C#N)cc(OC)c1OC,-9.27%,–
CC(C)(NC(=O)Nc1ccccc1Cl)C(=O)N1CCC(C(=O)O)CC1,1.93%,–
COc1cc(C2Nc3ccccc3C(=O)N2Cc2ccccc2)ccc1OCc1ccc(NC(C)=O)cc1 (stereo not given),-6.02%,–
O=S(=O)(c1cccc(Br)c1)N1CCN(S(=O)(=O)c2ccc3c(c2)OCCO3)CC1,8.23%,–
Cc1cc(NS(=O)(=O)c2ccc(NC(=O)Cc3ccc(Cl)c(C(F)(F)F)c3)cc2)no1,21.6%,–
Cc1cc(NS(=O)(=O)c2ccc(NC(=O)Cc3ccc(F)c(Cl)c3)cc2)no1,12.2%,–
CC(C)C[C@H](C(=O)O)c1cc(-c2ccc(C(F)(F)F)cc2)cc(-c2ccc(C(F)(F)F)cc2)c1,-5.94%,–
Cc1ccc(OCCn2c(CCNC(=O)c3cc([N+](=O)[O-])ccc3[N+](=O)[O-])nc3ccccc32)cc1,-7.31%,–
COc1cccc(C2c3c(ncn(-c4cccc(Br)c4)c3=N)Oc3ccc4ccccc4c32)c1 (stereo not given),0.624%,–
Cc1cnc(NC(=O)c2cc(S(=O)(=O)N(C)C)ccc2N2CCCC2)s1,5.07%,–
O=C1CCc2cc(S(=O)(=O)Nc3ccc(Cl)c(Cl)c3)c(F)cc2N1,–,inactive
O=C1CCCC2=C1C1(CCCOC1)N=C(Nc1nc3ccccc3o1)N2 (stereo not given),3.01%,–
Oc1cccc2cc(-c3ccccc3)cnc12,20.2%,–
O=S(=O)(Nc1cccc2cccnc12)c1ccc(Br)s1,-24.8%,–
